# MARV entry inh – blocks Marburg virus binding to or entry into cells | Potency, µM (highest dose often 37.8 µM), for inactives: top-dose activity change, negative = inhibition, actives largely listed as inhibitors | Marburg virus pseudotyped entry inhibition, cell reporter | 300,000 compounds, 1.8% hits | AID 540276; calls by dose curve; tested in HEK293 cells; also: potency is read from the fitted curve at half-maximal effect; % is scaled to controls: 0 for no effect and ±100 for the full control effect
# HCV inhibitor – blocks hepatitis C virus. AID 651820. Huh7.5.1 HCVcc-Cre infection, luciferase reporter, 44 h. Potency, µM (series often up to 41.8 µM), without a hit: top-dose activity change, negative = inhibition, usual class: inhibitors. 340,000 compounds, 3.4% hits; active = well fitted inhibition curve with a large enough effect; inconclusive = small, poorly fitted or top-dose-only effect, or another doubt; inactive = no such curve, though single readings can be large or run the other way; also: potency is read from the fitted curve at half-maximal effect; % is scaled to controls: 0 for no effect and ±100 for the full control effect
#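 Reporter virus HCVcc-Cre (~0.5 moi) infects cells exposed to compound; seeding density 1,000 cells/well with 4 h settling beforehand. Luminescence, 15 sec read, taken 44 h post-infection following a 15 min RT substrate incubation.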
# Lassa entry inh – inhibitors of Lassa virus binding or cell entry | Lassa virus pseudotype entry inhibition, cell reporter | Potency, µM (series often up to 37.9 µM), for the others: top-dose activity change, negative = inhibition, hits mostly inhibitors | 300,000 compounds, 1.2% hits | AID 540256; calls by dose curve; tested in HEK293 cells; also: potency is read from the fitted curve at half-maximal effect; % is scaled to controls: 0 for no effect and ±100 for the full control effect; nearly all actives have a fitted effect of over 50% in size
# Cycloheximide cs – counter-screen hit for Shiga toxin inhibitors, cycloheximide | AID 2314 | max response, % | 300,000 compounds, 12% hits | cell reporter, cycloheximide protein synthesis inhibition counterscreen; in the data active = max response mostly above about 13%, no sharp cut-off; inactive = mostly below about 14%; also: read at 38.3 µM for the half of the compounds with a filed dose; 0% is about no effect
# Shiga toxin inh – blocks Shiga toxin action in Vero cells. Vero cells, Shiga toxin protein synthesis inhibition reporter. inhibition, % at 38.7 µM. 290,000 compounds, 9.2% hits. AID 2315; in the data active = inhibition mostly above about 28%, no sharp cut-off; inactive = mostly below about 43%; also: 0% is about no effect
# FMDV antiviral – antivirals against foot and mouth disease virus; Potency, µM (doses to about 57.9 µM), for the others: top-dose activity change, negative = inhibition, usual class: inhibitors; 410,000 compounds, 1.2% hits; FMDV antiviral cell-based qHTS; calls by dose curve; tested in HEK293T cells; also: read-out not given here; potency is read from the fitted curve at half-maximal effect; % is scaled to controls: 0 for no effect and ±100 for the full control effect; nearly all actives have a fitted effect of over 45% in size
# Active calls of the source: *; ? = inconclusive; nt = no result given; + = active, no number; ! = not active in a repeat; [ ] = another dose, or the depositor's remark. Sampled rows, rich in hits. Any-hit rate of the full collection: about 13%.
SMILES,MARV entry inh,HCV inhibitor,Lassa entry inh,Cycloheximide cs,Shiga toxin inh,FMDV antiviral
COc1ccc(/C=N/n2c(-c3ccco3)nc3ccccc3c2=O)cc1,2%,-24%,-5%,28,45*,0%
C/C(=N\Nc1ccc(Cl)cc1)c1ccccn1,?,nt,107%[14.3 µM],23*,74*,54%
N=c1c2c(-c3ccccc3)c(-c3ccccc3)n(Cc3ccccc3)c2ncn1CCO,?,?,?,-10,-8,?
O=C(C1=C(O)C(=O)N(CCN2CCOCC2)C1c1ccccc1)c1cccs1 (centres undefined),15%,0%,-4%,nt,nt,59%
Cc1ccc(Cl)cc1N(C)C(=O)c1noc2c1CCCCC2,nt,nt,19%[46.1 µM],nt,nt,-5%
COCCNC(=O)C(c1ccccc1F)N(C(=O)C(=O)NC1CCCC1)C1CCCCC1 (centres undefined),-16%[46.1 µM],?,?,2,15,-1%
CC(C)Oc1ccc(C(=O)/C=C2/C(=O)Nc3ccccc32)cc1,?,-3%,?,11,-1,26%
COc1ccc2nc(SCC(=O)Nc3ccc4c(c3)OCCO4)[nH]c2c1,5%,12%,9%,57*,80*,?
COCCNC(=S)N1CCN(c2nc(-c3ccccc3)cs2)CC1,nt,-20%,nt,-4,-3,-21%
O=C(Nc1ccc2nc(-c3ccccc3)[nH]c2c1)c1ccco1,?,?,?,36*,47*,19%
Fc1ccc(-c2cc(-c3cccs3)cc(-c3ccccc3)n2)cc1,nt,-17%,nt,-2,24,4%
O=C(CCCn1c(=S)[nH]c2ccsc2c1=O)Nc1ccc2c(c1)OCO2,12%[46.1 µM],-10%,nt,7,16,12%
CC(=O)Nc1cccc(NC(=O)COc2ccc3c(c2)OCO3)c1,?,-11%,-31%[46.1 µM],27*,60*,57%
CC(=O)Nc1ccc(-c2cn3cc(C)ccc3n2)cc1,?,13%,?,42*,61*,-17%
CCC(CC)NC(=O)Cn1c(C(C)NC(C)=O)nc2ccccc21 (centres undefined),nt,3%,nt,-4,-2,-19%
O=C(/C=C/c1ccco1)Nc1ccc2nc3n(c(=O)c2c1)CCCC3,nt,?,nt,52*,66*,38%
CN(C)c1ccncc1C(=O)Nc1ccc(F)cc1F,-6%[46.1 µM],25%,13%[46.1 µM],0,2,21%
CSc1ncc2c(n1)-c1cc(C)ccc1SC2,?,8.9µM*,-11%,-2,-20,-10%
Cc1cccc(SCc2noc(C(=O)NC(C)C)c2C(=O)O)c1,nt,18%,nt,-3,-7,-4%
N#CC(C#N)=Cc1cccnc1,5%[46.1 µM],24%,12%,-2,4,-24%
S=C(Nc1ccccc1)Nc1ccc(Cl)cc1Cl,-22%,19%,?,29*,139*,52%
Cc1ccc(C)c(/C=N/Nc2nc3ccccc3c(=O)n2O)c1,-23%,-1%,1%,22*,34*,30%
CC1(C(=O)N2CCN(c3ccc([N+](=O)[O-])cc3)CC2)CC1(Cl)Cl (centres undefined),nt,11µM*,nt,1,-5,20µM*
COc1cc(O)c(C(CC(=O)N2CCCCC2)c2cc(OC)c(OC)c(OC)c2)c(OC)c1 (centres undefined),nt,15%,nt,47*!,81*!,-12%
COc1cc(-c2noc(-c3ccccc3C(=O)NCc3ccco3)n2)cc(OC)c1OC,?,11µM*,?,12,28,?
SMILES,MARV entry inh,HCV inhibitor,Lassa entry inh,Cycloheximide cs,Shiga toxin inh,FMDV antiviral
CC(C)[C@H](NC(=O)c1ccccc1F)C(=O)Nc1nc2c(s1)CCCC2,18%[46.1 µM],-23%,5%,42*,18,33%
CCOC(=O)c1ccc(NC(=O)c2cccc(S(=O)(=O)N3CCN(C(C)=O)CC3)c2)cc1,-14%[46.1 µM],10µM*,-13%[46.1 µM],-3,3,1%
COc1cc(/C=N/NC(=O)c2ccncc2)ccc1Oc1ccc([N+](=O)[O-])cn1,-9%[46.1 µM],2%,-7%[46.1 µM],-5,-6,0%
COc1ccc(/C=C\C(=O)CC(O)(c2ccccc2)C(F)(F)F)cc1 (centres undefined),-19%,-6%,?,7,-21,20µM*
COc1ccc(/C(C#N)=C/c2ccccn2)cc1,nt,?,nt,60*,110*,16%
CC(C)[C@@]1(NC(=O)[C@@H]2C[C@@H]3c4cccc5[nH]cc(c45)C[C@H]3N(C)C2)O[C@@]2(O)[C@@H]3CCCN3C(=O)[C@H](Cc3ccccc3)N2C1=O,5.6µM*!,4%[8.37 µM],?,-2,-3,0%
CCN1C(=O)N/C(=C/c2ccc(C)o2)C1=O,-8%,14%,-8%,1,12,-1%
O=C(O)c1cc(NC(=O)c2ccc(Cl)c([N+](=O)[O-])c2)cc(C(=O)O)c1,0%[46.1 µM],8%,4%,-1,-6,-6%
O=C(c1ccc([N+](=O)[O-])o1)N1CCc2ccccc21,?,?,-12%,14*,38*,0%
COC(=O)c1sc(=S)n(-c2cccc(Cl)c2)c1N,11%,1%,3%,-4,-3,18%
COC(=O)c1ccccc1NC(=O)c1onc(C)c1Cl,nt,-7%,nt,0,-6,-14%
COc1cc2c(C#CCCCO)c(-c3ccsc3)oc(=O)c2cc1OC,nt,3.2µM*,nt,nt,nt,-24%
COc1cc(Nc2c3c(nc4ccccc24)CCCC3)cc(OC)c1OC,4.5µM*,-21%,-19%[46.1 µM],-3,-4,-10%
C=CCOc1c(Cl)cc(CNc2ccc(C)c(Cl)c2)cc1OC,-4%,nt,nt,-3,-10,nt
COC(=O)N1CCC[C@@]2(CCN(c3ncccn3)C2)C1,nt,nt,nt,nt,nt,10%
O=C(NC1CCCCC1)c1cc(-c2ccccc2O)on1,-21%[46.1 µM],-2%,?,27*,109*,47%
Cc1ccc(C)c(NC(=O)c2cc(-c3cc(C)ccc3O)n[nH]2)c1,7%,2%,?,59*,76*,63%
O=C(NC1CCCCC1)C(=O)c1c[nH]c2ccccc12,5%,5%,-23%,32*,69*,44%
O=C(COC(=O)/C=C/c1ccc([N+](=O)[O-])cc1)NCc1cccs1,nt,14%,nt,nt,nt,-24%
COc1ccc(/C=C/C=C2C(=O)NC(=S)NC2=O)cc1,?,?,?,nt,nt,40µM*
CCC(=O)NCCc1nc2cc(NC(=O)COc3ccccc3)ccc2n1C,5%[46.1 µM],8%,29%,29*,78*,22%
COc1cccc(CNC(=O)CCC2CCCN(C(=O)c3cccc4c(C)c(C)[nH]c34)C2)c1 (centres undefined),?,-20%,-27%,3,19,32%
COC(=O)c1cnc2ccccc2n1,22%,-27%,-10%,16*,29,45%
Cc1cccnc1Nc1nc(-c2ccc(F)cc2)cs1,-28%,?,?,57*,103*,-18%
C=CCn1cnc2c(c1=O)c1nc3ccccc3nc1n2/N=C/c1ccccn1,?,nt,-10%[14.3 µM],-3,14,-20%
Cc1cccc2cc(CN(CC3CCCO3)C(=O)c3cccs3)c(=O)[nH]c12 (centres undefined),nt,-4%,nt,-3,29,-7%
CCC(CC)c1nnc(NC(=O)c2ccc3c(c2)OCO3)s1,?,7%,?,19*,62*,31%
O=C(NCc1ccccc1)c1ccc2ccccc2n1,-1%[46.1 µM],-4%,?,-2,17,18%

# Screening data deposited in PubChem BioAssay by National Center for Advancing Translational Sciences (NCATS).
